Compound activity (PubChem)
The list is not random: actives were taken first. Their share in the collection is about 2.6%.
p53 PUMA act – restores mutant p53 pathway signaling in SW480 cells; activation, % at 9.98 µM; 28,000 compounds, 1.5% hits; SW480 PUMA-promoter luciferase, p53 mutant reactivation; in the data active = activation above about 52%
STAT3 SMM – binders of human STAT3. Small molecule microarray, His-STAT3 binding, anti-His fluorescence. AID 624138. 17,000 compounds, 0.2% hits. calls only;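 active = compounds whose four printed spots each show fluorescence over background unusually high for their array block, chance value under 7%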
p53 mut binder – mutant p53 (human) binding; small molecule microarray binding, anti-GST fluorescence; calls only; 17,000 compounds, 0.4% hits; AID 624136;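 active = compounds whose four printed spots each glow above background more than chance allows, each with a p-value under 7%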
NFkB binder – binds human NF-kappa-B p105 on microarray. P19838. Small molecule microarray, anti-His fluorescence binding. calls only. 17,000 compounds, 1.3% hits. AID 624139;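 active = spot fluorescence over background significantly raised, with a chance value under 7% in all four replicate spots of the compound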;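 also: probe protein is his-tagged human p50 processed subunit at 1 µg/ml; raw spot fluorescence signals with no normalization applied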
Target sequence (P19838 1-433 limits assumed): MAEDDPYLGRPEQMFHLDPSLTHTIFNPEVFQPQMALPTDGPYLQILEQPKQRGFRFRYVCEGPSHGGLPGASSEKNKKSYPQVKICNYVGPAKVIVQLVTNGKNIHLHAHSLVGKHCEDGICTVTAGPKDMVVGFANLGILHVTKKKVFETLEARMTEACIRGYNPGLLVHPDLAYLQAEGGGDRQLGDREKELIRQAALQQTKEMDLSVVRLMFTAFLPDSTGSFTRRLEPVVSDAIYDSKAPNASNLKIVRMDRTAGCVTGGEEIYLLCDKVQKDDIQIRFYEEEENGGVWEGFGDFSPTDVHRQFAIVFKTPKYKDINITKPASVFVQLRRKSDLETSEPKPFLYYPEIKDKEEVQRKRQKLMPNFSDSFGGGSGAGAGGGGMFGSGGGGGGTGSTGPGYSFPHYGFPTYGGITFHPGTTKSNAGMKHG
Myc binder – c-Myc (human) binding. AID 624141. small molecule microarray, His-c-Myc binding, anti-His fluorescence. 17,000 compounds, 1.5% hits. calls only. P01106;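 active = spot fluorescence over background with P-value below 7% in all four replicate spots, showing protein binding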;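 also: score is binary with 100 for all four spots passing and 0 otherwise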
Numbers without * were called inactive; i = inactive; ? = inconclusive; nt = no result shown; + = active, no number.

SMILES	p53 PUMA act	STAT3 SMM	p53 mut binder	NFkB binder	Myc binder
C[C@H](CO)N1C[C@H](C)[C@H](CN(C)C(=O)Nc2ccc3c(c2)OCO3)Oc2c(NC(=O)Nc3ccc4c(c3)OCO4)cccc2C1=O	-2	nt	nt	nt	nt
C[C@@H]1O[C@@H](O[C@H]2[C@H](O[C@H]3CC[C@@]4(C)C(CC[C@]5(C)C4CC=C4C6CC(C)(C)CC[C@]6(C(=O)O[C@@H]6O[C@H](CO[C@@H]7O[C@H](CO)[C@@H](O[C@@H]8O[C@@H](C)[C@H](O)[C@@H](O)[C@H]8O)[C@H](O)[C@H]7O)[C@@H](O)[C@H](O)[C@H]6O)CC[C@]45C)C3(C)C)OC[C@H](O)[C@@H]2O)[C@H](O)[C@H](O)[C@H]1O (some centres not stated)	-19	i	i	i	i
Cc1ccc(-c2csc3ncnc(SCC(=O)c4ccc(F)cc4)c23)cc1	-2	nt	nt	nt	nt
C[C@@H]1CN([C@@H](C)CO)C(=O)c2cc(NC(=O)Nc3ccc4c(c3)OCO4)ccc2O[C@@H]1CN(C)CC1CCCCC1	-4	i	i	i	i
CC(=O)c1ccc(NC(=O)CSc2nc3ccc(NC(=O)c4ccccc4Cl)cc3s2)cc1	81*	nt	nt	nt	nt
COc1ccccc1C(=O)Oc1c(CN2CCOCC2)cc(Cl)c2cccnc12	-12	i	i	i	i
C=CCNC(=O)[C@@H]1[C@H]2C(=O)O[C@H](c3ccccc3)[C@H](c3ccccc3)N2[C@H](c2ccccc2OCCO)[C@@]12C(=O)Nc1ccc(C#Cc3ccc(OC)cc3)cc12	nt	i	i	+	i
Cc1ccc(-c2noc(CSc3nnc(C)n3-c3cccc(C)c3)n2)cc1	2	nt	nt	nt	nt
CNC[C@@H]1OCCCC[C@H](C)Oc2ccc(NC(=O)c3ccccc3)cc2C(=O)N([C@@H](C)CO)C[C@H]1C	nt	i	i	i	i
O=c1c(-c2ccc(O)cc2)coc2cc(OC3OC(CO)C(O)C(O)C3O)cc(O)c12 (configuration not stated)	90*	i	i	i	i
CC(=O)Nc1ccc(OCC(=O)Nc2ccc(Cl)c(Cl)c2)cc1	65*	nt	nt	nt	nt
C[C@H](CO)N1C[C@H](C)[C@H](CN(C)C(=O)NC2CCCCC2)Oc2c(NC(=O)Nc3ccc(C(F)(F)F)cc3)cccc2C1=O	-2	i	i	i	i
Cc1cccc(-c2nnc(SCC(=O)Nc3ccc(Br)cc3F)o2)c1	80*	nt	nt	nt	nt
CC(C)(Sc1ccc(CCN(CCCCC2CCCCC2)C(=O)NC2CCCCC2)cc1)C(=O)O	8	i	i	+	i
C[C@@H]1CCCCO[C@H](CN(C)C(=O)Nc2ccccc2)[C@H](C)CN([C@@H](C)CO)C(=O)c2cc(NC(=O)Nc3ccccc3)ccc2O1	-5	i	i	i	i
COCC1OC(OC(C)(C)C2CCC3(C)C=C(C4CCC5C4(C)CC(O)C4OC(C(C)(C)OC6OC(CO)C(O)C(O)C6NC(C)=O)CCC45C)CCC3O2)C(NC(C)=O)C(O)C1O (configuration not stated)	-25	i	i	+	+
O=C(COc1ccc(Br)cc1Cl)Nc1ccccc1CO	75*	nt	nt	nt	nt
C[C@H](CCC(=O)NCC(=O)O)[C@H]1CC[C@H]2[C@@H]3[C@H](O)C[C@@H]4C[C@H](O)CC[C@]4(C)[C@H]3C[C@H](O)[C@]12C	-3	i	i	i	i
COc1ccc(OC)c(NC(=O)Cn2nc([N+](=O)[O-])cc2C)c1	2	nt	nt	nt	nt
Cc1noc(C)c1S(=O)(=O)Nc1ccc2c(c1)CC(=O)N([C@H](C)CO)C[C@@H](C)[C@@H](CN(C)C(=O)Nc1cccc3ccccc13)O2	6	nt	nt	nt	nt
COc1ccc(CC(=O)n2nc(-c3ccc(Cl)cc3)nc2NCc2ccco2)cc1OC	110*	nt	nt	nt	nt
C[C@H]1CN([C@@H](C)CO)C(=O)c2cccc(NC(=O)c3ccc(-c4nccs4)cc3)c2O[C@H]1CN(C)C(=O)Nc1ccccc1	4	i	i	i	i
CC1(C)CC(=O)C2=C(C1)N(c1ccccc1)C(=O)C2(NC(=O)c1cccnc1)C(F)(F)F (configuration not stated)	-7	nt	nt	nt	nt
COc1cc2c(cc1OC)CN(C(=O)[C@@H]1[C@H]3C(=O)O[C@H](c4ccccc4)[C@H](c4ccccc4)N3[C@H](c3ccccc3OCCO)[C@@]13C(=O)Nc1ccc(C#CCNC(N)=O)cc13)CC2	nt	i	i	+	i
O=c1cc(-c2ccccc2)oc2cc(O)ccc12	77*	i	i	i	i
SMILES	p53 PUMA act	STAT3 SMM	p53 mut binder	NFkB binder	Myc binder
C[C@H]1CCCCO[C@@H](CN(C)C(=O)Nc2ccccc2)[C@@H](C)CN([C@@H](C)CO)C(=O)c2cc(NC(=O)C3CCCCC3)ccc2O1	2	i	i	i	+
C[C@H](CO)N1C[C@H](C)[C@H](CN(C)C(=O)Nc2ccc(C(F)(F)F)cc2)OCCCC[C@H](C)Oc2ccc(NS(C)(=O)=O)cc2C1=O	10	i	i	i	i
CC(C)=CCC[C@](C)(O[C@@H]1O[C@H](CO[C@@H]2O[C@@H](CO)[C@H](O)[C@H]2O)[C@@H](O)[C@H](O)[C@H]1O)[C@H]1CC[C@]2(C)C1[C@H](O)CC1[C@@]3(C)CC[C@H](O[C@@H]4O[C@H](CO)[C@@H](O)[C@H](O)[C@H]4O[C@@H]4O[C@H](CO)[C@@H](O)[C@H](O)[C@H]4O)C(C)(C)C3CC[C@]12C (some centres not stated)	9	i	i	+	+
Cc1noc(C)c1NC(=O)Nc1ccc2c(c1)C(=O)N([C@@H](C)CO)C[C@H](C)[C@H](CN(C)C(=O)C1CCCCC1)OCCCC[C@H](C)O2	-7	i	i	i	i
Cc1ccc2nc(-c3ccc(NC(=O)CSc4nnc(C)s4)cc3)sc2c1	-63	nt	nt	nt	nt
C[C@H](CO)N1C[C@H](C)[C@@H](CN(C)Cc2ccc(C(F)(F)F)cc2)OCc2cnnn2CCCC1=O	14	i	i	+	+
CC(C)CC(NC(=O)OCC1c2ccccc2-c2ccccc21)C(=O)O (configuration not stated)	64*	i	i	i	i
O=C(Cn1nnc2sc3c(c2c1=O)CCCC3)NCc1ccco1	4	i	i	i	+
Cc1ccnc(SCC(=O)Nc2ccc(Cl)cc2Cl)n1	52*	nt	nt	nt	nt
COc1cccc(NC(=O)/C=C/c2ccc(Cl)cc2)c1	94*	i	i	i	i
COc1cc([N+](=O)[O-])ccc1NC(=O)CSc1ncccn1	-17	i	i	i	i
CC(C)NC(=O)N(C)C[C@@H]1OCCCC[C@@H](C)Oc2ccc(NC(=O)c3ccncc3)cc2C(=O)N([C@H](C)CO)C[C@@H]1C	7	i	i	i	i
COc1ccc(C#Cc2ccc3c(c2)[C@]2(C(=O)N3)[C@H](c3ccc(OCCO)cc3)N3[C@H](c4ccccc4)[C@H](c4ccccc4)OC(=O)[C@H]3[C@@H]2C(=O)N2CCc3cc(OC)c(OC)cc3C2)cc1	nt	i	i	+	i
CCOC(=O)Cc1cc(=O)[nH]c(Nc2nc3ccccc3o2)n1	?	i	+	i	i
C[C@H](CO)N1C[C@H](C)[C@@H](CN(C)C(=O)C2CCCCC2)OCCCC[C@H](C)Oc2ccc(NS(=O)(=O)c3cccs3)cc2C1=O	-9	i	i	i	i
C[C@@H]1CN([C@H](C)CO)C(=O)c2cc(NC(=O)Nc3ccc4c(c3)OCO4)ccc2O[C@@H](C)CCCCO[C@H]1CN(C)Cc1ccccc1	-15	i	i	i	i
Cc1ccc([N+](=O)[O-])cc1S(=O)(=O)NCc1cccnc1	-7	nt	nt	nt	nt
CC(C)NC(=O)N(C)C[C@H]1OCCCC[C@H](C)Oc2ccc(NC(=O)c3ccncc3)cc2C(=O)N([C@H](C)CO)C[C@@H]1C	3	i	i	+	i
O=C(COc1ccc(Cl)cc1)Nc1ncccn1	74*	nt	nt	nt	nt
CC(C)CC#Cc1cnc2c(c1)C(=O)N([C@H](C)CO)C[C@H](C)[C@H](CN(C)C(=O)CN1CCOCC1)O2	0	nt	nt	nt	nt
Cc1csc2c(SCC(O)C(F)(F)F)ncnc12 (configuration not stated)	56*	nt	nt	nt	nt
COc1ccc2c(=O)cc(-c3ccccc3)oc2c1	81*	i	i	i	i
O=C(COc1ccc2ccccc2c1Br)Nc1cccnc1	80*	nt	nt	nt	nt
Nc1ccc(-c2cc(=O)c3cc(O)ccc3o2)cc1	26	i	i	i	i
COC(=O)C(CC#Cc1ccc2c(c1)[C@]1(C(=O)N2)[C@H](C(N)=O)[C@H]2C(=O)O[C@H](c3ccccc3)[C@H](c3ccccc3)N2[C@@H]1c1ccc(OCCO)cc1)C(=O)OC	nt	i	i	i	i
